Assay results: the supplement of paper PMC11417369
± gives the standard deviation of the averaged measurements. In all, about 25,000 sequences were measured (“ln(normalized median fluorescence intensity)”: median about 10, highest 2% from about 12 on). For the sample, the highest values were picked, then their nearest neighbours and some sequences at random.

tested on: PfAP2-G AP2 domain (GST-tagged); assay: gcPBM binding intensity (ln(normalized median fluorescence intensity)); higher = stronger DNA binding
Outline: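 GST-fused DNA-binding domains of P. falciparum, expressed in E. coli, were applied at about 25 μg on average for 1 h to an Agilent 4 × 180k array of primer-extended double-stranded 36-bp intergenic genomic probes and negative controls. Binding intensity is the highest Masliner-normalised natural-log median intensity across replicate spots of either probe orientation, measured with Alexa488 anti-GST antibody and a 488 nm scan.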

| Sequence | gcPBM binding intensity (ln) |
| --- | --- |
| TATATATATATAATGTGTACACAAATATATATTATA [XGTACX_site8786] | 11.7 ± 1.1 |
| TCCTTACCTATTAAAGCATGCTCGAATATATATTTT [TGCATGCA_site53] | 9.81 ± 0.18 |
| AAAAAATACCAAAGGGGTACTTACACATAATACTTA [XGTACX_site2111] | 11.4 ± 1.1 |
| CAAAGGAAATGGTGTACACAATTTTTCCTTTTTCGT [CACACA_site4800] | 11.8 ± 1.2 |
| ATATATATATATATTTGTACGTATTATGTATTTTTT [XGTACX_site3530] | 11.5 ± 0.98 |
| CATATAATAAATAATACACACATATTGGAAATATAT [CACACA_site3212] | 9.98 ± 0.057 |
| TTTTTCCAATCAGATGCATGTTACTATATTTGGTTC [TGCATGCA_site52] | 9.96 ± 0.014 |
| ATATATATATATATGTGTACACAAAAAATATTATAT [XGTACX_site5741] | 11.6 ± 0.83 |
| AAAAAAAAATCATATTGTACGTAAAAAAAAAAAAAA [XGTACX_site476] | 11.4 ± 1 |
| ACATATATATATATGTGTACATATTTATACAACAAT [XGTACX_site6660] | 11.6 ± 0.78 |
| AAAAATATAATATAATGTACACAAAAAAAAAAAATC [XGTACX_site1427] | 11.4 ± 0.71 |
| AGGTCTATATAATAAGTGCATTTTTTTTTTTTTTTT [GTGCAC_site9664] | 10.2 ± 0.26 |
| ATGCATATAACTACGTGTACAAATATACACAAATAC [XGTACX_site8811] | 11.4 ± 0.86 |
| AACATATAAATGATATGTACACACATTTATATATAT [XGTACX_site7364] | 11.4 ± 0.53 |
| TTTTGTTGTTGTTGTTGTACATAAATAATAAAATAT [XGTACX_site8681] | 11.3 ± 0.95 |
| ATATGTACAAATTATACACACATGTACAATTATATA [CACACA_site1253] | 11.3 ± 0.79 |
| ATACAATAAAGGTGTACACATATATGATGCAAGATG [CACACA_site5897] | 11.7 ± 0.93 |
| TCTTATTTTTTTATATATACAAAGTTTTATATATAT [GTGCAC_negctrl_site314] | 9.915 ± 0.049 |
| ATAAATAAAATAAAAGCACACAAAATGTAAATAATT [CACACA_site8895] | 10.04 ± 0.057 |
| ATTTTTTTTTTTTTTTTGGGGGGGTATACTTTTAAA [CACACA_negctrl_site1020] | 11.9 ± 0.77 |
| TGTATTATTAATATTTGTACGTAATAATAAAAACAT [XGTACX_site3716] | 11.5 ± 1 |
| TAATATGAAATGTGTACACACGCACCCACAAAAAAA [CACACA_site8949] | 11.8 ± 0.93 |
| ATGTCTATATATTAAGGTACACATATATGCTATTCA [XGTACX_site6008] | 11.1 ± 0.57 |

| Sequence | gcPBM binding intensity (ln) |
| --- | --- |
| ATATATATATATATATGTACATATGTTAATCTGCAT [XGTACX_site1068] | 11.2 ± 0.7 |
| GAAAATACGTTTAATCGTACATATATATAATATATA [XGTACX_site4243] | 11.1 ± 0.88 |
| AAAAAAAAAAAAAGTACACACTTATAAAATATTATG [CACACA_site4639] | 11.6 ± 1.1 |
| CTTATACTTCTACATCGTACAAAAGATGGTATAATT [XGTACX_site2698] | 10.8 ± 0.43 |
| CGCATACACGGACACACACACACATATATATATATA [CACACA_site4520] | 11.3 ± 0.7 |
| ATAAAAATAATATCATGTACATATGTGTATTGTATT [XGTACX_site1768] | 11 ± 0.49 |
| AAATTGTAGCACCAAGCATGCTAAAAGGACATATGA [TGCATGCA_site717] | 10.8 ± 0.34 |
| AAAGGTGTATATAATACACACGTGTGATTAAAATTG [CACACA_site8104] | 10.13 ± 0.064 |
| TCATGTAGTAAAAACTGTACAAATTATTTATCATGT [XGTACX_site1727] | 11 ± 0.64 |
| CTTAAATTGAAATGTTGTACAAAGTAAAAACAATGA [XGTACX_site2123] | 11.2 ± 0.86 |
| GTTGTTATATAAAGGAGTACATAATAACACAAATAT [XGTACX_site615] | 11.7 ± 1.2 |
| AAAAAAAAAAAAAAAAGTACATATATATATTTATAT [XGTACX_site5893] | 11.7 ± 1 |
| ATAGTATTTTTTATTACACACAAATAAAAAGAAAAA [CACACA_site2087] | 10.2 ± 0.26 |
| TCATTTATTTTTCTTTGTACACAAAAGTTTTTATGT [XGTACX_site690] | 11.4 ± 0.9 |
| GTATATATGTATATGTGTACATATATTTTATAATAT [XGTACX_site5703] | 11.3 ± 0.79 |
| ATATAAAAAAAAAAAAGTACACATAAACAAATGCAT [XGTACX_site4241] | 11.7 ± 1 |
| AACTTTATACTTTTTTGTACTTAACCCTTACATTTT [XGTACX_site5798] | 11.1 ± 0.38 |
| ATCTTTCGTACATGTACACACAGAAAAAAAAAAAAA [CACACA_site2502] | 11.5 ± 1 |
| GTATATCACACATTTGCATGTTGTCAATAGTTTATC [TGCATGCA_site134] | 10.23 ± 0.014 |
| TCATAGTATAAACACACACACACACCCATATATATA [CACACA_site8512] | 10.2 ± 0.3 |
| TCCTCGCGTAATACTTTTCAAATAAAAAAAATAAAA [TGCATGCA_negctrl_site403] | 10.5 ± 0.48 |
| TCTTATTATAAAAGGAGTACATCAATTAGATGTTCC [XGTACX_site8465] | 11.6 ± 1 |
| AAATTACTTTCACAGTGTACTTGGAAAAAAAAAAGA [XGTACX_site1046] | 11.3 ± 0.8 |

| Sequence | gcPBM binding intensity (ln) |
| --- | --- |
| AATAAAAAACTACAATATACAAAATTATTAAATCAA [GTGCAC_negctrl_site703] | 9.56 ± 0.35 |
| GTTTGGTGGTGTTTTGGTACGTACGGGGGTGTATGT [XGTACX_site1211] | 11.7 ± 0.85 |
| ATTTTTTTTAATTTGTACAAATTTTGTTCACAATTT [CACACA_negctrl_site1301] | 10.8 ± 0.4 |
| CAACATTTATATTTTACACACATCATTTAAGCGCTT [CACACA_site992] | 10.09 ± 0.078 |
| TGGAATAATACGCGTACACACATATATATATTAATA [CACACA_site131] | 11.8 ± 0.97 |
| ATAATATATATATATATATTATCAAATATATATATA [GTGCAC_negctrl_site346] | 9.55 ± 0.23 |
| TAATATAATAGAAGTGTACACACATATTTATGGGTG [CACACA_site9023] | 11.6 ± 0.93 |
| CATGTGCATATTAAATGTACATATATACATATATAC [XGTACX_site857] | 10.9 ± 0.58 |
| TTATACATAAATTTTGTACACACAAAAAAAAAAAAG [CACACA_site8374] | 11.2 ± 0.87 |
| AATAAATATAAAAATGCACACACACTAATAAAAAAA [CACACA_site8201] | 10.2 ± 0.13 |
| TATATATTTTGTGTCTGTACACATATTATTAATTCC [XGTACX_site7507] | 11.4 ± 1 |
| TAAAAATTAAAGTGTACACATATATATATATATATA [CACACA_site4781] | 11.6 ± 0.97 |
| TTTTTATTTGGTTGTGTACACATATATATATATATA [CACACA_site5844] | 11.6 ± 0.94 |
| TTTTTGTTCTATATGGTGCATGTTTATATTCGTATT | 10.2 ± 0.19 |
| TAGGGTAGTTATAATTGTACTTTTCTCCAAAAAAAA [XGTACX_site7321] | 11.3 ± 0.81 |
| AATTTAATATAATGCACACATAAAAAAAAAATCAAA [CACACA_site1] | 10.1 ± 0.18 |
| CCCCCCGTGTTATATACACACATAATCAAATAAAAT [CACACA_site4111] | 11.8 ± 0.99 |
| ATTTAAATACAAAATTGTACTTTTCTATATTTAACA [XGTACX_site6146] | 11.3 ± 0.64 |
| CAAAAAGGAATGTATGCACACAATTGATTTTAACTC [CACACA_site1468] | 10 ± 0.13 |
| AATTTCAATTTCTGTTGTACACTTTTTAATAGTAAA [XGTACX_site4085] | 11.4 ± 0.88 |
| ATATAATAGAAGTGTACACACATATTTATGTCTGTA [CACACA_site3121] | 11.5 ± 0.74 |
